Measured values taken from PubChem BioAssay AID1159580 (chemical genetic matrix, 2015).
Out of some 5,500 compounds screened, about 2,000 (36%) were called active. Not shown: some 18% with an inconclusive outcome. Rule as the data show it: active = normalized growth mostly below about 0.91 (no sharp cut-off); inconclusive = no clear call, values can overlap the other calls; inactive = mostly above about 0.92. The list shows a part of the results.

Assay: chemical genetic growth profiling, strain panel (AID 1159580);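 also: tested at 20 µM; growth read once vehicle control cultures reached saturation at 30 °C; 1 = growth at the plate median or of vehicle wells; lower values mean less growth of the strain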
Conditions: S. cerevisiae deletion strains, growth OD

Measured: normalized growth

O=C(OC1Cc2c(O)cc(O)cc2OC1c1cc(=O)c(O)c2c(O)c(O)cc(C3Oc4cc(O)cc(O)c4CC3O)c2c1)c1cc(O)c(O)c(O)c1 (configuration not stated)
inactive: locus YJL187C, strain SWE1, stronger effect = lower value 0.95 | locus YKL009W, strain mrt4, stronger effect = lower value 1.02 | locus YKL068W, stronger effect = lower value 0.996 | locus YKL085W, strain MDH1 (second series), stronger effect = lower value 0.994 | locus YKL085W, strain MDH1, stronger effect = lower value 0.994 | locus YKL160W, strain elf1, stronger effect = lower value 0.969 | locus YKR026C, strain gcn3, stronger effect = lower value 0.967 | locus YKR091W, strain srl3, stronger effect = lower value 1 | locus YLL001W, strain dnm1, stronger effect = lower value 0.967 | locus YLL026W, stronger effect = lower value 0.978 | locus YLL041C, strain sdh2, stronger effect = lower value 0.989 | locus YLR027C, strain aat2, stronger effect = lower value 0.955 | locus YLR102C, strain apc9, stronger effect = lower value 0.973 | locus YLR221C, strain rsa3, stronger effect = lower value 0.925 | locus YLR258W, strain gsy2, stronger effect = lower value 0.946 | locus YLR320W, strain mms22, stronger effect = lower value 0.927 | locus YLR342W, strain FKS1, stronger effect = lower value 0.929 | locus YLR370C, strain arc18, stronger effect = lower value 0.916 | locus YLR384C, strain iki3, stronger effect = lower value 0.971 | locus YML120C, strain ndi1, stronger effect = lower value 0.952 | locus YML124C, strain tub3, stronger effect = lower value 0.958 | locus YMR078C, strain ctf18, stronger effect = lower value 0.973 | locus YMR125W, strain sto1, stronger effect = lower value 1.03 | locus YMR129W, stronger effect = lower value 1 | locus YMR205C, strain PFK2, stronger effect = lower value 0.901 | locus YNL071W, strain lat1, stronger effect = lower value 1 | locus YNL248C, strain rpa49, stronger effect = lower value 0.986 | locus YNL250W, strain rad50, stronger effect = lower value 0.99 | locus YNL271C, strain bni1, stronger effect = lower value 0.963 | locus YNL298W, strain CLA4, stronger effect = lower value 1 | locus YNL307C, strain MCK1, stronger effect = lower value 0.93 | locus YNL322C, strain KRE1 (second series), stronger effect = lower value 1.02 | locus YNR049C, strain mso1, stronger effect = lower value 0.997 | locus YOL012C, strain htz1 0.293 | locus YOR001W, strain rrp6, stronger effect = lower value 0.962 | locus YOR070C, strain gyp1, stronger effect = lower value 0.938 | locus YOR080W, strain dia2, stronger effect = lower value 0.966 | locus YOR083W, strain WHI5, stronger effect = lower value 0.937 | locus YOR265W, strain rbl2, stronger effect = lower value 0.969 | locus YOR316C, strain cot1, stronger effect = lower value 0.958 | locus YPL078C, strain atp4, stronger effect = lower value 0.957 | locus YPL106C, strain sse1, stronger effect = lower value 0.872 | locus YPL240C, strain hsp82, stronger effect = lower value 0.97 | locus YPR119W, strain clb2, stronger effect = lower value 0.988 | locus YPR141C, strain kar3, stronger effect = lower value 0.993 | locus YPR163C, strain tif3, stronger effect = lower value 0.969
active: locus YJL187C, strain SWE1 (second series), stronger effect = lower value 0.0967 | locus YJR043C, strain POL32, stronger effect = lower value 0.203 | locus YJR075W, strain HOC1, stronger effect = lower value 0.58 | locus YKL190W, strain CNB1, stronger effect = lower value 0.126 | locus YKR001C, strain vps1, stronger effect = lower value 0.688 | locus YLR039C, strain RIC1, stronger effect = lower value 0.17 | locus YLR058C, strain SHM2, stronger effect = lower value 0.183 | locus YLR262C, strain YPT6 (second series), stronger effect = lower value 0.811 | locus YLR262C, strain YPT6, stronger effect = lower value 0.342 | locus YLR268W, strain sec22, stronger effect = lower value 0.609 | locus YLR330W, strain CHS5, stronger effect = lower value 0.708 | locus YLR342W, strain FKS1 (second series), stronger effect = lower value 0.263 | locus YLR357W, strain rsc2, stronger effect = lower value 0.744 | locus YLR371W, strain rom2, stronger effect = lower value 0.711 | locus YLR418C, strain cdc73, stronger effect = lower value 0.356 | locus YML016C, strain PPZ1, stronger effect = lower value 0.0879 | locus YML032C, strain rad52, stronger effect = lower value 0.879 | locus YMR058W, strain fet3, stronger effect = lower value 0.252 | locus YMR223W, strain ubp8, stronger effect = lower value 0.761 | locus YMR231W, strain pep5, stronger effect = lower value 0.866 | locus YMR307W, strain GAS1, stronger effect = lower value 0.339 | locus YNL067W, strain RPL9B, stronger effect = lower value 0.486 | locus YNL128W, strain TEP1, stronger effect = lower value 0.145 | locus YNL153C, strain GIM3, stronger effect = lower value 0.417 | locus YNL209W, strain ssb2, stronger effect = lower value 0.749 | locus YNL233W, strain BNI4, stronger effect = lower value 0.621 | locus YNR052C, strain pop2, stronger effect = lower value 0.648 | locus YOL006C, strain TOP1, stronger effect = lower value 0.139 | locus YOL147C, strain pex11, stronger effect = lower value 0.865 | locus YOR061W, strain CKA2, stronger effect = lower value 0.383 | locus YOR069W, strain VPS5, stronger effect = lower value 0.485 | locus YOR106W, strain vam3, stronger effect = lower value 0.657 | locus YOR136W, strain idh2, stronger effect = lower value 0.906 | locus YOR144C, strain elg1, stronger effect = lower value 0.915 | locus YOR184W, strain ser1, stronger effect = lower value 0.578 | locus YOR270C, strain vph1, stronger effect = lower value 0.638 | locus YOR290C, strain snf2, stronger effect = lower value 0.827 | locus YPL051W, strain arl3, stronger effect = lower value 0.827 | locus YPL241C, strain CIN2, stronger effect = lower value 0.636 | locus YPR167C, strain met16, stronger effect = lower value 0.878 | strain wtn01, stronger effect = lower value 0.667
